Luciferase inh: blocks purified firefly luciferase enzyme activity | P08659 | purified P. pyralis luciferase, luminescence, biochemical | Potency, µM (top dose mostly 115 µM), hits mostly inhibitors | 2.5% of 76,000 active | AID 1347043; also: nearly all actives have a fitted effect of over 65% in size
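Biochemical qHTS: compound (6-point titration) added to 10uM D-luciferin plus 10uM ATP in Tris acetate pH 7.5 buffer with Mg, Tween-20 and BSA, then purified enzyme at 10nM; light output imaged.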
HEK293 tox: cytotoxic compounds in HEK 293 cells. HEK 293 viability, ATP luminescence (CellTiter-Glo), 48-72 h. AID 1345083. 6.6% of 94,000 active. Potency, µM (doses to about 115 µM), hits mostly inhibitors; also: nearly all actives have a fitted effect of over 60% in size
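CellTiter-Glo luminescence (cellular ATP) was read after 48 or 72 hr of compound exposure at 37 degree Celsius. Cells were HEK 293 plated at 250 cells/well.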
NPR1 antag: antagonists of human natriuretic peptide receptor Npr1; 1.6% of 76,000 active; P16066; AID 1347048; HEK293 hNpr1 GloSensor cGMP, ANP-stimulated luminescence; Potency, µM (series often up to 46.3 µM), usual class: inhibitors; calls by dose curve; also: nearly all actives have a fitted effect of over 60% in size
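HEK293 cells stably expressing human Npr1 and cGMP GloSensor pGS-40F, loaded 2 h with 2% GloSensor reagent, given compound 30 min at room temperature. Luminescence read before and 20 min after 0.1 nM hNppA.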
NIH3T3 tox: kills NIH 3T3 cells. NIH 3T3 viability, CellTiter-Glo ATP luminescence, 48-72 h. Potency, µM (titrated, usually from 96.7 µM), usual class: inhibitors. 4.3% of 94,000 active. AID 1345082; also: nearly all actives have a fitted effect of over 55% in size
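ATP-dependent luminescence (CellTiter-Glo) served as the viability signal for NIH 3T3 cells treated with compound for 48 or 72 hr at 37 °C.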
Npr1 antag conf: confirmation of human Npr1 natriuretic peptide receptor antagonists. shares compounds with NPR1 antag. HEK293 hNpr1 cGMP GloSensor luminescence, ANP-stimulated. Potency, µM (highest dose often 57.6 µM), actives largely listed as inhibitors. 76% of 1,400 active. AID 1347044; calls by dose curve; also: nearly all actives have a fitted effect of over 70% in size
Npr2 selectivity: antagonizes human Npr2, subtype selectivity check. Potency, µM (highest dose often 57.6 µM), usual class: inhibitors. HEK293 hNpr2 GloSensor cGMP luminescence, CNP-stimulated. shares compounds with NPR1 antag. 67% of 1,400 active; calls by dose curve; also: nearly all actives have a fitted effect of over 70% in size
FLuc inh counter: FLuc enzyme inhibition, Npr1 counter-screen | shares compounds with NPR1 antag | purified FLuc enzyme, luminescence, Km substrate | Potency, µM (doses to about 57.6 µM), usual class: inhibitors | 0.7% of 1,400 active
GloSensor cGMP: counter-screen for Npr1 antagonists: GloSensor control cell line | shares compounds with NPR1 antag | HEK293 GloSensor cGMP, SNP-stimulated, luminescence | Potency, µM (doses to about 57.6 µM), most hits filed as inhibitors | 69% of 1,400 active | AID 1347051; calls by dose curve; also: nearly all actives have a fitted effect of over 70% in size
Of the large screens only hits and unclear results are named; the others gave an inactive call (follow-up assays come after a bar, where shown). A selection: hits, their analogues and other compounds. The true share with any hit is near 11%. Unless noted, calls follow the shape of the dose curve; as a rule, active = well fitted curve in the direction sought with a large enough effect; inconclusive = small, poorly fitted or top-dose-only effect, or another doubt; inactive = no such curve, though single readings can be large; an effect the other way counts as inactive or inconclusive.

Cc1ccc(NC(=O)c2cc3n(n2)CC(c2ccc4c(c2)OCO4)OC3)cc1Cl (stereo not given)	HEK293 tox inconclusive, NPR1 antag inconclusive, NIH3T3 tox inconclusive | Npr1 antag conf inconclusive | Npr2 selectivity inconclusive | FLuc inh counter inactive | GloSensor cGMP inactive
Cc1nn(C)c(C)c1C(C)NC(=O)c1ccc(CC2CCN(C(=O)C3CC3)CC2)cc1 (stereo not given)	HEK293 tox inconclusive, NPR1 antag 11µM, NIH3T3 tox inconclusive | Npr1 antag conf 17µM | Npr2 selectivity 17µM | FLuc inh counter inactive | GloSensor cGMP 15µM
O=C(CC1CCCN(c2cnn(CC3CC3)c(=O)c2)C1)Nc1ccccc1F (stereo not given)	NIH3T3 tox inconclusive
CC1(COc2cccnc2)COc2ccc(C(=O)N3CCN(c4ccccn4)CC3)cc2N1 (stereo not given)	HEK293 tox inconclusive, NPR1 antag 6.3µM, NIH3T3 tox inconclusive | Npr1 antag conf 6.9µM | Npr2 selectivity 7.7µM | FLuc inh counter inactive | GloSensor cGMP 5.4µM
O=C(C1COc2ccccc2O1)N1CCN(c2cc(-c3ccc(Cl)cc3)[nH]n2)CC1 (stereo not given)	HEK293 tox 45µM, NPR1 antag inconclusive, NIH3T3 tox inconclusive | Npr1 antag conf 15µM | Npr2 selectivity 22µM | FLuc inh counter inactive | GloSensor cGMP 14µM
COc1ccc(CN2C[C@@H](F)[C@@H](OCc3nc4ccc(C(F)(F)F)cc4[nH]3)C2)cn1	HEK293 tox inconclusive, NPR1 antag 32µM, NIH3T3 tox inconclusive | Npr1 antag conf 28µM | Npr2 selectivity 31µM | FLuc inh counter inactive | GloSensor cGMP inconclusive
CSc1ccccc1-c1nc(C2CCOC2)no1 (stereo not given)	NIH3T3 tox inconclusive
CCNc1cc(N2CCC(CCC(=O)N3CCCN(c4ncccn4)CC3)CC2)ncn1	HEK293 tox inconclusive, NPR1 antag inconclusive | Npr1 antag conf 24.3µM | Npr2 selectivity inconclusive | FLuc inh counter inactive | GloSensor cGMP 24.3µM
N#Cc1cccc(NC(=O)O[C@@H]2CO[C@H]3[C@@H]2OC[C@@H]3Nc2nccc(-c3cccc(F)c3)n2)c1	HEK293 tox 10µM, NPR1 antag 11µM, NIH3T3 tox 22µM | Npr1 antag conf 19µM | Npr2 selectivity 19µM | FLuc inh counter inactive | GloSensor cGMP 19µM
COc1cccc(N2CCN(c3nc(C(=O)NCc4ccccc4F)cs3)CC2)c1	HEK293 tox 45µM, NPR1 antag 13µM, NIH3T3 tox inconclusive | Npr1 antag conf 27µM | Npr2 selectivity inconclusive | FLuc inh counter inactive | GloSensor cGMP inconclusive
COCc1nc(-c2ccc(OC3CCN(C(=O)c4sc(C)nc4C)C3)cc2)no1 (stereo not given)	HEK293 tox inconclusive
COC(=O)c1cccc(C(=O)N2CCC(Cc3nc(-c4ccc(OC)cc4)no3)CC2)c1	HEK293 tox 56µM, NPR1 antag 6.3µM, NIH3T3 tox inconclusive | Npr1 antag conf 6.9µM | Npr2 selectivity 8.6µM | FLuc inh counter inactive | GloSensor cGMP 5.4µM
O=C(C[C@H]1NC(=O)c2ccccc2NC1=O)Nc1ccncc1	none
CC(C)NC(=O)N1C2CCC1CN(c1ccc(C(F)(F)F)cc1)C2	HEK293 tox inconclusive, NIH3T3 tox inconclusive (no result: Luciferase inh, NPR1 antag) | Npr1 antag conf 21µM | Npr2 selectivity 19µM | FLuc inh counter inactive | GloSensor cGMP 15µM
Cc1nnc2ccc(N3CCC(N[S+](C)(=O)[O-])CC3)nn12	none (no result: Luciferase inh, NPR1 antag)
COC(=O)CNC(=O)C1CCCN(Cc2cccc(-c3cccs3)c2)C1 (stereo not given)	NIH3T3 tox inconclusive (no result: Luciferase inh, NPR1 antag)
Cn1ccc(NC(=O)[C@@H]2C[C@@H](c3ccc(F)cc3)N(Cc3ccccc3)C2)n1	HEK293 tox 50µM, NPR1 antag 35µM, NIH3T3 tox inconclusive | Npr1 antag conf 40µM | Npr2 selectivity 35µM | FLuc inh counter inactive | GloSensor cGMP 35µM
COc1cccc(C(=O)N2CCC3(C2)NC(=O)N(Cc2ccc(Cl)cc2)C3=O)c1 (stereo not given)	HEK293 tox inconclusive, NPR1 antag inconclusive, NIH3T3 tox inconclusive | Npr1 antag conf inconclusive | Npr2 selectivity inconclusive | FLuc inh counter inactive | GloSensor cGMP inactive
CN1CCC2(C1)CN(Cc1ccccc1)c1ccc(C(=O)NC3COC3)cc12 (stereo not given)	HEK293 tox inconclusive
N#Cc1cccc(CN2CCOC[C@H]2c2ncc(-c3ccc(Cl)s3)[nH]2)c1	HEK293 tox inconclusive, NPR1 antag 28µM, NIH3T3 tox inconclusive | Npr1 antag conf 40µM | Npr2 selectivity inconclusive | FLuc inh counter inactive | GloSensor cGMP inconclusive
CCOC(=O)c1ccc(CNC(=O)N2CCC3(CC2)CN(c2ccccc2)C3=O)cc1	HEK293 tox inconclusive, NPR1 antag inconclusive, NIH3T3 tox inconclusive | Npr1 antag conf inconclusive | Npr2 selectivity inconclusive | FLuc inh counter inactive | GloSensor cGMP inconclusive
Cn1nccc1CN1CCn2c(nn(-c3ccc(C(F)(F)F)cc3)c2=O)C1	HEK293 tox inconclusive, NIH3T3 tox inconclusive (no result: Luciferase inh, NPR1 antag) | Npr1 antag conf inconclusive | Npr2 selectivity inconclusive | FLuc inh counter inactive | GloSensor cGMP inconclusive
O=C(Nc1cccc2ccccc12)O[C@@H]1CO[C@H]2[C@@H]1OC[C@@H]2Nc1nccc(-c2cccc(F)c2)n1	HEK293 tox 40µM, NIH3T3 tox inconclusive | Npr1 antag conf inconclusive | Npr2 selectivity inconclusive | FLuc inh counter inactive | GloSensor cGMP inactive
O=C(C1CCCCN1Cc1ccc(-c2ccsc2)cc1)N1CCOCC1 (stereo not given)	HEK293 tox inconclusive (no result: Luciferase inh, NPR1 antag)
COc1cc(OC)cc(C(=O)N2CCC(Cc3nc(-c4ccc(F)cc4)no3)CC2)c1	HEK293 tox 32µM, NPR1 antag 13µM, NIH3T3 tox inconclusive | Npr1 antag conf 15µM | Npr2 selectivity 22µM | FLuc inh counter inactive | GloSensor cGMP 15µM
O=C(NCCn1cccc1-c1nc(-c2ccc3c(c2)OCO3)no1)c1ccc(Cl)s1	Luciferase inh inconclusive, HEK293 tox inconclusive, NIH3T3 tox inconclusive
CC1=NS(=O)(=O)N(C)C=C1C(=O)OCc1nc(-c2cccc(F)c2)no1	HEK293 tox inconclusive, NPR1 antag inconclusive
COCCn1c(=O)n([C@H]2CCCN(C(=O)Cc3cccc(F)c3)C2)c2ncccc21	none
COc1ccc(CCCNc2cc(C3CC(O)C3)ncn2)cc1 (stereo not given)	HEK293 tox inconclusive, NPR1 antag 10µM | Npr1 antag conf 19.3µM | Npr2 selectivity 19.3µM | FLuc inh counter inactive | GloSensor cGMP 13.7µM
CN(Cc1noc(C2CCCC2)n1)c1cc(C2CC(O)C2)ncn1 (stereo not given)	NPR1 antag inconclusive, NIH3T3 tox inconclusive | Npr1 antag conf 22µM | Npr2 selectivity inconclusive | FLuc inh counter inactive | GloSensor cGMP 22µM
Cc1ccc(C2Cn3nnc(-c4nc(C5CCCCC5)no4)c3CO2)c(C)c1 (stereo not given)	HEK293 tox inconclusive, NPR1 antag inconclusive | Npr1 antag conf 14µM | Npr2 selectivity 14µM | FLuc inh counter inactive | GloSensor cGMP inactive
O=C(NCc1cc(F)cc(F)c1)c1ccc(N2CC3CC(C2)[C@H]2CCCC(=O)N2C3)nc1 (stereo not given in full)	none
CCn1cc(-c2ccc(Cl)cc2)cc1C(=O)NCCOC	none

Source: PubChem BioAssay (National Center for Advancing Translational Sciences (NCATS))
